Test results from PubChem BioAssay AID2289 (National Center for Advancing Translational Sciences (NCATS), 2010).
Hit rate of the full screen: of about 340,000 compounds, about 3,300 (0.97%) were called active. Not shown: some 9% with an inconclusive outcome. Calls come from the whole dose curve; as a rule, active = well fitted inhibition curve with a large enough effect; inconclusive = small, poorly fitted or top-dose-only effect, or effect the other way; inactive = flat fitted curve, though single readings scatter. Some of the results follow.

Experiment: qHTS Assay for Modulators of miRNAs and/or Inhibitors of miR-21; note: nearly all actives have a fitted effect of over 55% in size
Settings: HeLa miR-21-FLuc reporter, luciferase luminescence, 48 h; actives lower the signal
Outline: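 HeLa cells stably expressing CMV-driven firefly luciferase with a downstream miR-21 binding sequence, endogenously expressing miR-21, were treated with titrations (up to about 40uM final) for 48 hours at 37 degree Celsius. Luciferase luminescence was read after lysis.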
Potency is the fitted concentration of half-maximal effect.

Row | SMILES | Potency
1 | CC(/C=C/c1ccc(OCc2ccccc2)cc1)=N\O | 2.07 µM (active)
2 | CCCC(=O)OCC(=O)Nc1ccc(N=Nc2ccccc2)cc1 | 3.69 µM (active)
3 | CCC(=O)N1CCc2nc(-c3ccccc3)sc2C1 | 14.7 µM (active)
4 | Cc1ccc(-c2onc3ccc(C(=O)O)cc23)cc1 | 1.17 µM (active)
5 | C/C(=N\Nc1ccc(Cl)c(C(=O)O)c1)c1ccc2c(c1)OCO2 | 11.7 µM (active)
6 | Cc1c(C(N)=O)sc2nc(-c3ccccc3)cn12 | 11.7 µM (active)
7 | Cc1cccnc1NC(=S)NC(=O)/C=C/c1ccco1 | 9.27 µM (active)
8 | O=C(Nc1ccc(-c2nc3ccccc3s2)c(O)c1)C1=COCCO1 | 0.261 µM (active)
9 | O=C(Nc1ccc2c(c1)ncn2-c1ccccc1)c1ccco1 | 2.33 µM (active)
10 | COc1cccc(C2(O)CC(C(F)(F)F)=NN2C(=O)c2ccccn2)c1 (stereo unspecified) | 13.1 µM (active)
11 | Cc1cc(-c2nc3ncccc3o2)ccc1N | 3.29 µM (active)
12 | c1ccc(C2=NN(c3ccccc3)CC2)cc1 | 5.21 µM (active)
13 | CSc1ncc(-c2ccc(Cl)cc2)[nH]1 | 1.65 µM (active)
14 | Cc1nc2cc(NC(=O)Nc3cccc4ccccc34)ccc2n1C | 2.93 µM (active)
15 | CCOC(=O)/C(C#N)=C/Nc1ccccc1OC | 5.21 µM (active)
16 | CCN(CC)c1ccc(N=Nc2nn(C)c(C)c2[N+](=O)[O-])cc1 | 0.736 µM (active)

Row | SMILES | Potency
17 | O=C(O)c1ccc(/C=N/Nc2cccc(C(F)(F)F)c2)cc1 | 7.36 µM (active)
18 | COc1ccc(NC(=O)CSc2nnc(NC(=O)Nc3ccc(OC)cc3)s2)cc1 | 0.826 µM (active)
19 | Cc1cc2cc(C=C(C#N)C#N)c(Cl)nc2cc1C | 7.36 µM (active)
20 | CCC(=O)N1CCc2cc(CNS(=O)(=O)c3ccccc3F)ccc21 | 6.56 µM (active)
21 | Cc1ccccc1OCC1Cc2c(nc(N)c(C#N)c2N)O1 (stereo unspecified) | 14.7 µM (active)
22 | Cn1c(-c2cc3ccc(OC(=O)C(C)(C)C)cc3oc2=O)nc2ccccc21 | 3.69 µM (active)
23 | CCCc1ccc(OCc2ccc(C(=O)OC)o2)c(OC)c1 | 7.36 µM (active)
24 | Cc1ccsc1C(=O)NNC(=O)C1CC=CCC1C(=O)O (stereo unspecified) | 4.65 µM (active)
25 | O=C(O)c1ccc(N/N=C/C(Br)=C/c2ccccc2)cc1 | 1.17 µM (active)
26 | Cc1cc(C)cc(N(CC(=O)Nc2ccc(-c3nc4ccc(C)cc4s3)cc2)S(C)(=O)=O)c1 | 3.29 µM (active)
27 | COc1ccccc1OCCCOc1ccc([N+](=O)[O-])cc1Cl | 7.36 µM (active)
28 | COc1ccc(-c2cn3cc(Cl)ccc3n2)cc1OC | 13.1 µM (active)
29 | Cc1cc(C)c(C#N)c(SCc2cn3ccccc3n2)n1 | 18.5 µM (active)
30 | COC(=O)c1ccc(-c2ccc(F)cc2)nc1C | 6.56 µM (active)
31 | Cn1c(NC(=O)CCc2ccccc2)cc(=O)n(C)c1=O | 3.69 µM (active)
